Assay outcomes from PubChem BioAssay.
VACV mCherry inh: vaccinia inhibition (mCherry reporter). Vaccinia virus mCherry reporter infection, fluorescence. actives 0.63% (n = 310,000). Potency, µM (series often up to 36.5 µM), inactives show top-dose activity change, negative = inhibition, hits mostly inhibitors. AID 720579; calls by dose curve; tested in A549 cells; note: potency is the fitted concentration of half-maximal effect; nearly all actives have a fitted effect of over 35% in size
Lassa entry inh: Lassa virus entry inhibition; Potency, µM (top dose mostly 37.9 µM), for the others: top-dose activity change, negative = inhibition, actives largely listed as inhibitors; actives 1.2% (n = 300,000); AID 540256; Lassa virus pseudotype entry inhibition, cell reporter; calls by dose curve; tested in HEK293 cells; note: potency is the fitted concentration of half-maximal effect; nearly all actives have a fitted effect of over 50% in size
Marburg entry inh: Marburg virus entry inhibition; Potency, µM (top dose mostly 37.8 µM), for the others: at the highest dose activity change, negative = inhibition, hits mostly inhibitors; Marburg virus pseudotyped entry inhibition, cell reporter; actives 1.8% (n = 300,000); AID 540276; calls by dose curve; tested in HEK293 cells; note: potency is the fitted concentration of half-maximal effect
HCMV inh: human cytomegalovirus inhibition; HFF cells, HCMV-luciferase reporter, 72 h; stronger effect = lower value; actives 4.5% (n = 410,000); activity change, negative = inhibition, % at 57.5 µM; in the data active = activity change below about -60%; inconclusive = no clear call, values can overlap the other calls; inactive = above about -39%
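Two compound doses tested in HFFs infected with HCMV-luciferase, MOI 1 PFU/cell, 72 h at 37C. Lysate luminescence read with OneGlo; data normalized against buffer-only and 10uM Salinomycin inhibitor controls.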
FMDV antiviral: antivirals against foot and mouth disease virus. actives 1.2% (n = 410,000). Potency, µM (highest dose often 57.9 µM), without a hit: top-dose activity change, negative = inhibition, usual class: inhibitors. FMDV antiviral cell-based qHTS. AID 1159524; calls by dose curve; tested in HEK293T cells; note: read-out not given here; potency is the fitted concentration of half-maximal effect; nearly all actives have a fitted effect of over 45% in size
VACV Venus inh: vaccinia inhibition (Venus reporter). actives 0.46% (n = 330,000). Vaccinia virus Venus reporter expression, fluorescence. AID 720580. Potency, µM (top dose mostly 36.5 µM), without a hit: top-dose activity change, negative = inhibition, hits mostly inhibitors; calls by dose curve; tested in A549 cells; note: potency is the fitted concentration of half-maximal effect; nearly all actives have a fitted effect of over 30% in size
The depositor's hits bear a star; i = inactive; ? = inconclusive; . = no result given; + = active, no number; ! = not confirmed by another sample; [ ] = another dose, or the depositor's remark. The list is not random: actives were taken first. Their share in the collection is about 6.5%. % is set by controls: 0 for no effect and ±100 for the full control effect.

SMILES	VACV mCherry inh	Lassa entry inh	Marburg entry inh	HCMV inh	FMDV antiviral	VACV Venus inh
COc1ccc(NC(=S)NC2CCCCC2)cn1	-3%	-12%	1%[46.1 µM]	-87*	68%	0%
FC(F)(F)c1ccccc1CN1CCC(Cc2ccccc2)CC1	i	-5%[46.1 µM]	-4%[46.1 µM]	-7	-16%	-11%
COc1ccc(NC(=O)C2CCCN2C(=O)Nc2ccccc2)cc1OC (configuration not stated)	.	0%	-2%	36	10%	.
CCCCCCN1C[C@H](n2cc(-c3ccc(F)cc3)nn2)[C@@H](O)C[C@@H]1c1ccc(Cl)cc1	?	.	.	-102*	-6%	14µM*
O=C(NC1CCN(S(=O)(=O)c2ccc(F)cc2)CC1)C1CCCCC1	-18%	8%[46.1 µM]	1%[46.1 µM]	22	-12%	-8%
COc1ccc(Cn2cc(C(=O)c3ccc(C)c(C)c3)c(=O)c3ccccc32)cc1	-17%	-29%[46.1 µM]	-25%[46.1 µM]	?	-8%	-17%
Cc1ccc(C)n1C1C(=O)N(Cc2ccc(C(F)(F)F)cc2)c2c(F)cccc21 (configuration not stated)	.	.	.	-35	.	.
Cc1c(O)ccc2c(CN(C)Cc3ccccc3)cc(=O)oc12	i	?	12µM*	-67*	-17%	-13%
O=C(NCCc1ccc(Cl)cc1)c1cc(-c2ccc(Cl)cc2)n[nH]1	-3%	3%[46.1 µM]	.	5	0%	-2%
O=C(CCN1CCN(Cc2ccccc2)CC1)NNC(=O)Cc1ccc(Cl)c(Cl)c1	28µM*	15%	-24%	-11	-24%	?
CCC(O)C1CCN(C(=O)c2cc(COc3ccc4ncccc4c3)on2)CC1 (configuration not stated)	-18%	?	?	.	?	-24%
FC(F)(F)c1cccc(C2NCc3ccccc3-n3cccc32)c1 (configuration not stated)	?	11µM*	?	?	-18%	-25%
CCOC(=O)c1ccc(CNc2ncnc3nc[nH]c23)cc1	-28%	.	.	.	.	-30%
COc1ccc(/C=C/C(=O)c2ccc3ccccc3c2O)cc1CN1CCOCC1	-10%	19%	2%	-21	?	0%
CCCCn1c(NC(=O)c2ccccc2)c(C#N)c2nc3ccccc3nc21	-2%	?	?	-67*	.	-13%
COc1ccc(Cn2c(C)c(C)c(C#N)c2NC(=O)Nc2cccc(C)c2)cc1	?	-59%	?	-67*	13%	-20%
COc1ccccc1N=Nc1ccc(O)c2ncccc12	?	.	.	-73*	-10%	?
COc1ccccc1C1c2c(-c3ccc(Cl)cc3)n[nH]c2C(=O)N1c1ccc(C)cc1 (configuration not stated)	-12%	?	?	-105*	?	-5%
C(=N\N=C\c1ccccn1)/c1ccccn1	-26%	7%[46.1 µM]	7%[46.1 µM]	6	21%	-9%
O=C(CC1CCCC1)Nc1ccc(Cl)c(S(=O)(=O)N2CCOCC2)c1	?	2.8µM*	?	?	32µM*	-26%
CN1/C(=C\C(=O)C[n+]2ccc3ccccc3c2)C(C)(C)c2ccccc21	-3%	?	?	-97*	?	-4%
CCCCCCCCN1[C@@H](CC(=O)O)c2ccc(/C=C/C(=O)O)cc2S1(=O)=O	i	.	.	.	.	-10%
COc1ccccc1C(=O)Nc1ccc(-c2cc(C(F)(F)F)nn2-c2ccccc2)cc1	?	-27%[46.1 µM]	?	-61*	?	-28%
Cc1ccc(C)c(N2CCN(C(=O)c3cccn4c(=O)c5sccc5nc34)CC2)c1	i	?	13µM*	12	?	-18%
CCC(=O)N1[C@@H]2Cn3c(cccc3=O)[C@H]1[C@@H](C(=O)NC1CCCCC1)[C@@H]2CO	.	.	.	5	.	.
SMILES	VACV mCherry inh	Lassa entry inh	Marburg entry inh	HCMV inh	FMDV antiviral	VACV Venus inh
COc1ccc(/C=N/NC(=O)CSCC(=O)Nc2ccccc2)cc1	.	.	.	22	0%	.
CCOc1ccc(C(=O)CCC(=O)N2CCN(c3ccccc3O)CC2)cc1	-1%	?	?	-21	35µM*	-12%
COCCNCC(=O)Nc1ccccc1Sc1ccccc1	.	-14%	-10%	16	-27%	.
CCN(CC)CCOC(=O)c1ccc(NC(=O)CCCN2C(=O)S/C(=C/c3ccc(OC)cc3)C2=S)cc1	1%	?	?	.	3.5µM*	21%
COC(=O)[C@@H]1CCCN1C(=O)c1c(OC)cc(=O)n2c1CCN(Cc1cc(OC)ccc1F)CC2	-6%	.	.	.	3%	-1%
COc1ccc(C(=O)N2CCN(c3nc4c(OC)cccc4s3)CC2)cc1OC	-6%	?	.	-84*	?	?
O=C(COC(=O)CNC(=O)c1ccccc1)Nc1ccc(Cl)cn1	-5%	12%[46.1 µM]	?	-61*	-3%	9%
CC(=O)Nc1cc(C(=O)N2CC3(C)CC2CC(C)(C)C3)cc2ncn(CCc3ccccn3)c12 (configuration not stated)	-15%	.	.	.	21%	-11%
Cc1nn(Cc2ccc(C(=O)Nc3ccccc3C(F)(F)F)o2)c(C)c1Br	.	?	?	-10	-3%	.
COc1ccc(NC(=S)NCc2ccc(F)cc2)cc1	.	.	.	-64*	42%	.
Cc1ccc(N(C(=O)CCC(=O)Nc2nccs2)C(C(=O)NC(C)(C)C)c2ccc(O)cc2)cc1 (configuration not stated)	i	-15%[46.1 µM]	8.9µM*	?	-17%	-7%
COc1ccc(CC(=O)Nn2c(-c3ccccc3)nc3ccccc3c2=O)cc1	-22%	?	?	-2	?	-15%
COc1cc2c(cc1OC)CN(c1ccc(-c3ccccc3OC)nn1)CC2	-19%	?	?	.	35µM*	1%
Cc1cc(/C=N/n2cnnc2)c(C)n1-c1ccc(Cl)cc1	i	-20%	?	-17	0%	-8%
CCN(CCCNC(=O)c1cc(Nc2ccccc2OC)nc2ccccc12)c1cccc(C)c1	-20%	2%[46.1 µM]	3%[46.1 µM]	-9	-25%	-16%
Cc1cccc(-c2nc(CCNC(=O)c3ccco3)cs2)c1	-4%	-15%[46.1 µM]	.	-68*!	-25%	-12%
Cc1ccc(C)c(OCC(O)CN2CCC(Cc3ccccc3)CC2)c1 (configuration not stated)	.	.	.	-111*	?	.
CCN1CCN(Cc2ccc(NC(=O)c3ccc(C)c(NC(=O)c4ccc5n[nH]nc5c4)c3)cc2C(F)(F)F)CC1	i	.	.	36	0%	-20%
CC1CCN(c2nnc(N3CCC(C)CC3)c3ccccc23)CC1	-14%	.	.	7	-28%	-8%
CC(C)c1ccc(Nc2cc3[nH]c(-c4cccc(F)c4)cc3cn2)cc1	.	.	.	-5	.	.
Nc1cccc2c1C(=O)N(C(=O)/C=C/c1ccc(F)cc1)C2=O	?	11µM*	3.2µM*	-5	40µM*	?
COc1cccc(C(=O)N(Cc2nc(-c3ccc(Cl)cc3)no2)C(C)C)c1OC	0%	-24%[46.1 µM]	-2%[46.1 µM]	-4	0%	5%
Cc1nn(Cc2ccc(Cl)c(Cl)c2)c(C)c1NC(=O)c1sc2ccccc2c1Cl	?	?	-3%[46.1 µM]	-18	32µM*	-36%
COc1ccc(O[C@H]2C=C[C@@H](c3ccccc3)O[C@H]2CON=C2[C@H]3CCn4c(=O)n(-c5ccccc5)c(=O)n4[C@@H]3[C@H](O)[C@@H]3O[C@H]23)cc1	.	.	5%[14.2 µM]	.	.	.
